Screening results (PubChem)
Shown are actives, neighbours in structure and some others; about 21% of the full set was active somewhere.
CHX counter = counter-screen for Shiga toxin inhibitors: cycloheximide protein synthesis inhibition; max response, %; AID 2314; cell reporter, cycloheximide protein synthesis inhibition counterscreen; actives 12% (n = 300,000); in the data active means max response mostly above about 13%, no sharp cut-off; inactive means mostly below about 14%; further: read at 38.3 µM for the half of the compounds with a filed dose
Pf growth 96h = inhibits malaria parasite growth, 96 h | P. falciparum luciferase reporter growth, 96 h | Potency, µM (titrated, usually from 28.7 µM), usual class: inhibitors | actives 6.9% (n = 320,000) | AID 504834
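Readout is luminescence from an integrated firefly luciferase in P. falciparum. Red cells, 2% hematocrit and 0.05% parasitemia final, were cultured with compound through two parasite generations (96 hours) at 37 C, 5% CO2.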
Pf growth 48h = P. falciparum growth inhibition at 48 hours (one generation) | Potency, µM (top dose mostly 28.7 µM), most hits filed as inhibitors | P. falciparum luciferase growth in erythrocytes, 48 h | AID 504832 | actives 5.9% (n = 310,000)
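Erythrocytes infected with P. falciparum carrying an integrated firefly luciferase reporter (2% hematocrit, 0.1% parasitemia final) were exposed to compounds in RPMI 1640 with 0.5% Albumax at 37 C, 5% CO2. Growth inhibition was scored as reduced luminescence.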
Shiga inhibitor = inhibitors of Shiga toxin in Vero cells. Vero cells, Shiga toxin protein synthesis inhibition reporter. inhibition, % at 38.7 µM. actives 9.2% (n = 290,000). AID 2315; in the data active means inhibition mostly above about 28%, no sharp cut-off; inactive means mostly below about 43%
A number is an active result; . = inactive; ? = inconclusive; / = not tested or not shown; [ ] = another dose, or the depositor's remark. Unless noted, the call rests on the fitted dose curve; in most records, active means well fitted inhibition curve with a large enough effect; inconclusive means small, poorly fitted or top-dose-only effect, or another doubt; inactive means no such curve, though single readings can be large or run the other way.

SMILES | CHX counter | Pf growth 96h | Pf growth 48h | Shiga inhibitor
CCCCCCn1nc(C(=O)OCC(=O)c2c(N)n(C)c(=O)n(C)c2=O)c2ccccc2c1=O | . | 13µM | 12µM | .
COc1cc(NC(=O)CN2c3cccc4cccc(c34)S2(=O)=O)cc(OC)c1OC | . | ? | . | .
Cc1cccc(-n2c(O)c(/C=C3/C(c4ccccc4)=Nc4ccccc43)c(=O)[nH]c2=O)c1 | 20.0 | 11.7µM | 10.4µM | 32.3
CCN(C(=O)COC(=O)COc1ccccc1Cl)c1c(N)n(Cc2ccccc2)c(=O)[nH]c1=O | / | . | . | /
COc1cccc(/C=N/NC(=O)c2ccccc2N(Cc2ccccc2)S(=O)(=O)c2ccccc2)c1OC | . | 12µM | ? | .
COc1ccccc1NC(=O)COc1ccccc1 | 17 | . | / | .
Cc1cc(NC(=O)c2cccnc2)ccc1Br | 31 | . | . | 44
Cc1cc(C)nc(SSc2nc(C)cc(C)n2)n1 | . | ? | ? | .
COc1ccc(-c2cn(Cc3ccc(C(N)=O)cc3)c(CCN)n2)cc1 | / | . | . | /
CCOc1ccc(NC(=O)CSc2nc3ccccc3c(=O)n2CCCC(=O)NCC2CCCO2)cc1 (stereo not drawn) | . | . | . | .
CC(C)(C)NC(=O)Nc1ccc2nccnc2c1 | 29 | . | . | 88
N#Cc1ccc(CSc2nnc(COc3ccccc3)n2-c2ccccc2)cc1 | . | ? | / | .
CCCCOc1ccc(-c2ncc([N+](=O)[O-])cn2)cc1 | . | . | . | .
O=C1C(=O)c2ccccc2C(O)=C1c1cccc([N+](=O)[O-])c1 | 23.4 | 7.38µM | ? | .
Cc1ccnn1Cc1cc(C(=O)O)c2ccccc2n1 | . | . | . | .
CCOC(=O)CNC(=O)CN1CCC(c2nc3ccccc3[nH]2)CC1 | . | ? | . | .
O=C(O)/C(=C\c1cccc(OCc2ccccc2)c1)c1ccc(F)cc1 | . | . | . | .
O=c1[nH]c(SCc2ccc([N+](=O)[O-])cc2)nc2[nH]ncc12 | . | 7.4µM | ? | .
Cc1ccc(C2=Nc3ccccc3SC(c3cccc([N+](=O)[O-])c3)C2)cc1 (stereo not drawn) | 35 | ? | . | 70
C=CCn1c(SCC(=O)Nc2cc(C)nn2-c2ccccc2)nnc1C1CCCCC1 | . | 12µM | . | .
CN(C)c1ccc(CNS(=O)(=O)c2ccc3c(c2)C(C)(C)C(=O)N3C)cc1 | . | ? | . | .
CC(C)CCNC(=O)CCC(=O)NNc1nc2ccccc2c2nc(-c3ccccc3)nn12 | . | 10µM | . | .
O=C(NC(Cc1c[nH]c2ccccc12)C(=O)O)/C(=C\c1ccccc1)NC(=O)c1ccccc1 (stereo not drawn) | . | 10µM | . | .
CCc1ccc(NC(=O)CSc2nc3ncc(Br)cc3[nH]2)cc1 | . | . | . | .
COc1ccc(-c2ccc(C(C)=O)cc2)cc1C1C2C=CCCC2(C)C(=O)N1Cc1ccccc1 (stereo not drawn) | . | / | / | .
SMILES | CHX counter | Pf growth 96h | Pf growth 48h | Shiga inhibitor
O=C(COc1ccccc1)Nc1ccccc1Oc1ccccc1 | . | . | . | .
COc1ccc(-n2c(COc3ccccc3)nnc2SCc2ccc(C#N)cc2)cc1 | . | ? | 12µM | .
O=C(Nc1nnc(SCC(=O)N2CCCCC2)s1)c1c(F)cccc1F | . | . | . | .
Cc1ccc(NC(=O)c2ccccc2OCC(=O)Nc2cccc(Cl)c2C)nc1 | . | . | . | .
Cc1nnc(N/N=C/c2cc(C)n(-c3ccc(F)cc3)c2C)n1N | 24 | . | . | .
CCS(=O)(=O)N1Cc2ccccc2CC1C(=O)Nc1nc2ccccc2[nH]1 (stereo not drawn) | 34 | . | . | 194
Cc1nc2cc(-c3cccc(F)c3)nn2c(C)c1CCC(=O)N1CCN(c2ccccn2)CC1 | . | ? | . | .
Cc1[nH]c(=O)c(S(=O)(=O)c2ccccc2)c(C)c1Cl | . | . | . | .
COc1ccc(-c2sc(Nc3ccccc3)n[n+]2-c2ccc(F)cc2)c(C)c1C | . | 10µM | ? | .
CCOC(=O)c1c(S(=O)(=O)N2CCCC2)c(C)n(C)c1C | . | 12µM | . | .
COc1c2ccccc2nc2ccccc12 | . | . | 2.1µM | .
CCOc1ccc(NC(=O)C(=O)NCCN2CCN(S(=O)(=O)c3ccc(C)cc3)CC2)cc1 | . | . | . | .
O=C(CCSc1nc2ccccc2s1)N/N=C/c1c(O)ccc2ccccc12 | . | 2.9µM | ? | .
Cc1ccc(N/N=C2\CC(=O)c3ccccc32)cc1Cl | 13 | 2.9µM | 4.7µM | .
O=C(Nc1ccccc1Br)c1ccc(N2CCCC2=O)cc1 | / | . | . | /
COc1cc(/C=N/NC(=O)c2cc(C)oc2C)ccc1OCc1ccccc1 | . | . | ? | .
Cc1nnc(N/N=C/c2ccccc2O)n1N | 17 | . | . | 31
CCCOc1ccc(-c2nc(OC)c3ccccc3n2)cc1 | 34.8 | . | . | 112.3
O=C(Nc1nc(-c2cccs2)cs1)C1=COCCO1 | 40 | . | . | 68
CCOC(=O)c1cc(-c2ccccc2)sc1NC(=O)CC | . | 2.3µM | 5.2µM | .
COc1ccc(C(=O)Nc2ccncc2)c(OC)c1 | . | ? | . | .
O=C(NC(Cc1ccccc1)C(=O)O)/C(=C\c1ccco1)NC(=O)c1ccc(Br)cc1 (stereo not drawn) | . | . | . | .
COc1ccc(C(=O)CSc2nnc(CN3CCCC3)n2-c2ccc(F)cc2)c(OC)c1 | . | ? | . | .
CN(C)CCn1c2c(c(SCC(=O)Nc3ccc4c(c3)OCCO4)nc1=O)CCCC2 | / | . | ? | /
Oc1ccc(C2Nc3cccc4cccc(c34)N2)c(O)c1 | . | 1.47µM | 6.57µM | .
SMILES | CHX counter | Pf growth 96h | Pf growth 48h | Shiga inhibitor
CCOc1c(Br)cc(C(=O)N2CCCN(C)CC2)cc1OC | . | . | . | .
O=C(Cn1c(-c2ccccc2)noc1=O)NCc1ccccc1 | . | . | ? | .
CC1Oc2ccccc2N(Cc2ccc(F)cc2)C1=O (stereo not drawn) | . | . | . | .
CCC(C)NC(=O)CCC(=O)NNc1nc2ccccc2c2nc(C)nn12 (stereo not drawn) | . | . | . | .
COc1ccc(NC(=S)N2CCc3ccccc32)cc1OC | 40 | . | . | 90
Cc1nnc(N/N=C\c2ccc(-c3ccccc3[N+](=O)[O-])o2)n1N | . | ? | . | .
O=C1C(c2ccncc2)=C(O)c2ccccc21 | 26.1 | . | . | .
COc1ccc(/C=C2\CCCc3c2nc2ccccc2c3C(=O)OCC(=O)c2c(N)n(C)c(=O)n(C)c2=O)cc1 | . | 4.1µM | ? | .
C=CCn1c(SCC(=O)Nc2nnc(C)s2)nnc1C1CC1 | 16 | . | . | .
Cc1cc(C)n(CCC(=O)N/N=C/c2c(O)ccc3ccccc23)n1 | . | ? | 6.6µM | .
CCSc1nnc2c(n1)[nH]c1c(C)cccc12 | 19 | / | / | .
COc1ccc(C2C(C(=O)c3ccc(C)o3)=C(O)C(=O)N2Cc2cccnc2)cc1OC (stereo not drawn) | . | . | . | .
Cc1ccc(NC(=O)C2CCCN(S(=O)(=O)c3ccc4c(c3)oc(=O)n4C)C2)nc1 (stereo not drawn) | . | . | ? | .
CC1CCN(C(=O)COC(=O)c2ccc3c(c2)C(=O)N(Cc2ccco2)C3=O)CC1 | / | . | . | /
CC(C)n1cc(C(=O)N2CCCC(N3CCN(c4cccc(Cl)c4)CC3)C2)cn1 (stereo not drawn) | . | ? | . | .
